Reference: the supplement of paper PMC6411743
± gives the standard deviation of the averaged measurements. Of roughly 6,500 targets only a part is listed; those with the largest changes were picked by preference.

Compound: Nc1ncnc2c1ncn2[C@@H]1O[C@H](COP(=O)(O)OP(=O)(O)OP(=O)(O)O)[C@@H](O)[C@H]1O [adenosine triphosphate]
Assay: NP40-soluble protein abundance relative to vehicle (solubility fold change) (ratio); higher = more soluble protein in presence of ATP
Procedure, shortened: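 Eight concentrations, 0.1 to 10 mM, were tested on Jurkat crude lysate for 10 min at room temperature and then 3 min at 37 °C, in three independent experiments. The lysate was solubilised with 0.8% NP40 and benzonase, ultracentrifuged, and the supernatant TMT-labelled for LC-MS/MS. Each value is the fold change against the detergent-processed vehicle in its own replicate, from vsn-normalised intensities.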

Sequence of UniProt Q8IY21 (Q8IY21 whole entry): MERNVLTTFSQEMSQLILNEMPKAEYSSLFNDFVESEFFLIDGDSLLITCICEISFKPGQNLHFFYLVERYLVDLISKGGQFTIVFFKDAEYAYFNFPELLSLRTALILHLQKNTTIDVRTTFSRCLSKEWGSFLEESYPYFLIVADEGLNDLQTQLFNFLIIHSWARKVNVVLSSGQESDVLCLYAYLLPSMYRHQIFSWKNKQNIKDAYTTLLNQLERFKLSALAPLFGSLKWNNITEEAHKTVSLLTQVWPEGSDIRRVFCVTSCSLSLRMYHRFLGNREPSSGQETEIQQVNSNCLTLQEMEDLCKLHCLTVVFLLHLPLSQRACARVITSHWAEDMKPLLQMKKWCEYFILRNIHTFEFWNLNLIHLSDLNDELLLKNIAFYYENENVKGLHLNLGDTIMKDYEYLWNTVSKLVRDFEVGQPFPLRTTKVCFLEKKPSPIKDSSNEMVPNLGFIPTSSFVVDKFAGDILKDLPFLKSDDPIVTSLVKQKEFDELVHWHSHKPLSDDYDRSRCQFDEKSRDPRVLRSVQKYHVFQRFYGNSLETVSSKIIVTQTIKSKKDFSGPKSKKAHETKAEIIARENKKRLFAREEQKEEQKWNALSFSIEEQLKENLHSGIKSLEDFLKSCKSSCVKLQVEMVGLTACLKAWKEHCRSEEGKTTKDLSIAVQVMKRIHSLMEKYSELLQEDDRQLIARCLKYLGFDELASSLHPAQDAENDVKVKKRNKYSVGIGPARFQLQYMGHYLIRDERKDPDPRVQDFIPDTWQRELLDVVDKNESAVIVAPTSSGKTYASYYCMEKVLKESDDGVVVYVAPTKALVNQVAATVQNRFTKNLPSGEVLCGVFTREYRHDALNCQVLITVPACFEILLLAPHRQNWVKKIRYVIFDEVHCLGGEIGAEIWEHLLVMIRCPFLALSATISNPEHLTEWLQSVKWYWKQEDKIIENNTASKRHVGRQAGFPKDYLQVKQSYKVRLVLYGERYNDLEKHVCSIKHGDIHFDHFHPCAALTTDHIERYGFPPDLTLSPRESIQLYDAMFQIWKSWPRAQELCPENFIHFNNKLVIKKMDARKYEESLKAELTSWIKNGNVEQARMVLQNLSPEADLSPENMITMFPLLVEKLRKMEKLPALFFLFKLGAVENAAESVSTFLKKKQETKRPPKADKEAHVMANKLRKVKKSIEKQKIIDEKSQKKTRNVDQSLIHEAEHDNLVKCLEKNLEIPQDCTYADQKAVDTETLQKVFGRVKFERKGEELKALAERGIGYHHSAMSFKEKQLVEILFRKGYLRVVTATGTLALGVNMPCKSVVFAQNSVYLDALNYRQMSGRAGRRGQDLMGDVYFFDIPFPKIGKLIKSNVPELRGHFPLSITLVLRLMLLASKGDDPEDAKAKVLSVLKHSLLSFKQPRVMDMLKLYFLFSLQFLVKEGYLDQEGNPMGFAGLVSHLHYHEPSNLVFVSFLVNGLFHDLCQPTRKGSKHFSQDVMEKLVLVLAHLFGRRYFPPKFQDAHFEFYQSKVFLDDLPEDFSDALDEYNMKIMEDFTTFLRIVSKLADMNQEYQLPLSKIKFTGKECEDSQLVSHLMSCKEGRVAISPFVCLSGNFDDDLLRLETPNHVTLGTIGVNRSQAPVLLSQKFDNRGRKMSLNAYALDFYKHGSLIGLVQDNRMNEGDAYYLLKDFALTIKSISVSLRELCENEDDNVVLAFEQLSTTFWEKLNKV
Sequence of UniProt Q86X83 (Q86X83 whole entry): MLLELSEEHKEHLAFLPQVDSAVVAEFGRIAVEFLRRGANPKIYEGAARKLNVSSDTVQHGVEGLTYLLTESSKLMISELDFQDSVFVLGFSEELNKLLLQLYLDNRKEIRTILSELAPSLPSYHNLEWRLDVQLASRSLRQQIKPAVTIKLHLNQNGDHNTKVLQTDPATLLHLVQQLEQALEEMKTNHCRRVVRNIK
Sequence of UniProt Q8IUH5 (Q8IUH5 whole entry): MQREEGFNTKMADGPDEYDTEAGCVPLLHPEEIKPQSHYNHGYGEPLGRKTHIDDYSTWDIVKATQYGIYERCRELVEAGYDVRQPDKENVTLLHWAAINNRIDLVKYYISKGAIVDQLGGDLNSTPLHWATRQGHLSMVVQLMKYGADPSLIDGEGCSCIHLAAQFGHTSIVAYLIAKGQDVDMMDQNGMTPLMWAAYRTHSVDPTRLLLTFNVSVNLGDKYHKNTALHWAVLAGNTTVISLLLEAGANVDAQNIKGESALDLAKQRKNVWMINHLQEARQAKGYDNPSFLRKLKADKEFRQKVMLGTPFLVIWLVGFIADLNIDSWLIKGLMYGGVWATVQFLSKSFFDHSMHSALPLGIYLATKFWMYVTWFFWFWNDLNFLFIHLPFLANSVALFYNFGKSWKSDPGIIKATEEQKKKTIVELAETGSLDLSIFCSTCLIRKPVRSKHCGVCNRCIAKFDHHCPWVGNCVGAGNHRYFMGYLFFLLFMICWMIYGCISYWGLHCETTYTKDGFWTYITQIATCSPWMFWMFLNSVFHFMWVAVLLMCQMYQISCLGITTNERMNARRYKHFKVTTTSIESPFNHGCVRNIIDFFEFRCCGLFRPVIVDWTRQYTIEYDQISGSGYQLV
Sequence of UniProt Q86U06 (Q86U06 whole entry, one chain of several): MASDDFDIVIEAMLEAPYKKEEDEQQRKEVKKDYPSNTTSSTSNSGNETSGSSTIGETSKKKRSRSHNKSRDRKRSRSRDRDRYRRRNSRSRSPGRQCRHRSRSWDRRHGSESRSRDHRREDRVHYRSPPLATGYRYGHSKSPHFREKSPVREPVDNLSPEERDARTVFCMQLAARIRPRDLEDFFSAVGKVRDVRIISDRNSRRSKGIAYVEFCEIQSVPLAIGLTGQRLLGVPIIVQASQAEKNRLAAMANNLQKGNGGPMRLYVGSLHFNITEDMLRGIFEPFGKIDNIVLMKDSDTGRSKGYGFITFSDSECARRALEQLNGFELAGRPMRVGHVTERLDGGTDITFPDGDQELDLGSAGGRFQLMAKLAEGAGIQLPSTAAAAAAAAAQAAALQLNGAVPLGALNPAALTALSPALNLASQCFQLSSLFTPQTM
Sequence of UniProt Q70Z53 (Q70Z53 whole entry): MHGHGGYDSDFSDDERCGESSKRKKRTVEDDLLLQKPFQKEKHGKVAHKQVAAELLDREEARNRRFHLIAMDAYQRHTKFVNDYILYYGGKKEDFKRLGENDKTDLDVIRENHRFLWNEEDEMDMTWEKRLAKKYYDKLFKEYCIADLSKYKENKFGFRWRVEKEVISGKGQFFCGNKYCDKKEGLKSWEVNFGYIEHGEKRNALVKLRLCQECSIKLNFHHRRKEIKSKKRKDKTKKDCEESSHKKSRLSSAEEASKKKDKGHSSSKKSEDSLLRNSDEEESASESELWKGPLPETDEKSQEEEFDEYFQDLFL
Sequence of UniProt Q8IYD1 (Q8IYD1 whole entry): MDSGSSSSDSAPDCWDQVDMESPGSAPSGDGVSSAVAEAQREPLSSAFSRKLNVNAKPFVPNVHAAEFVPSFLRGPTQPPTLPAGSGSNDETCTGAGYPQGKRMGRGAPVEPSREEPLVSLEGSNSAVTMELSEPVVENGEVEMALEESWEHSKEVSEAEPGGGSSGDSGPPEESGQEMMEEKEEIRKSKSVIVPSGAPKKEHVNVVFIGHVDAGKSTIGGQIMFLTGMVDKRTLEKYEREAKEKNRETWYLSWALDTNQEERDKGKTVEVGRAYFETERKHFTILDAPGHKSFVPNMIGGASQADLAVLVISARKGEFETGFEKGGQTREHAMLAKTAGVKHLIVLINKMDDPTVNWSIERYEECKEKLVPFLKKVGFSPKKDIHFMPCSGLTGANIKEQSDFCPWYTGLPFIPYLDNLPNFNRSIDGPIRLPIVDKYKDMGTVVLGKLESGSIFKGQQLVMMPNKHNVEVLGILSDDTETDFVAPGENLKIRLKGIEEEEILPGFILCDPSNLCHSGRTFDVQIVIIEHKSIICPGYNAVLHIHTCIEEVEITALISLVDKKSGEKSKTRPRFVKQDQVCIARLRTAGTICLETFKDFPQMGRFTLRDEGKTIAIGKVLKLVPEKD
Sequence of UniProt Q86UT6 (Q86UT6 whole entry): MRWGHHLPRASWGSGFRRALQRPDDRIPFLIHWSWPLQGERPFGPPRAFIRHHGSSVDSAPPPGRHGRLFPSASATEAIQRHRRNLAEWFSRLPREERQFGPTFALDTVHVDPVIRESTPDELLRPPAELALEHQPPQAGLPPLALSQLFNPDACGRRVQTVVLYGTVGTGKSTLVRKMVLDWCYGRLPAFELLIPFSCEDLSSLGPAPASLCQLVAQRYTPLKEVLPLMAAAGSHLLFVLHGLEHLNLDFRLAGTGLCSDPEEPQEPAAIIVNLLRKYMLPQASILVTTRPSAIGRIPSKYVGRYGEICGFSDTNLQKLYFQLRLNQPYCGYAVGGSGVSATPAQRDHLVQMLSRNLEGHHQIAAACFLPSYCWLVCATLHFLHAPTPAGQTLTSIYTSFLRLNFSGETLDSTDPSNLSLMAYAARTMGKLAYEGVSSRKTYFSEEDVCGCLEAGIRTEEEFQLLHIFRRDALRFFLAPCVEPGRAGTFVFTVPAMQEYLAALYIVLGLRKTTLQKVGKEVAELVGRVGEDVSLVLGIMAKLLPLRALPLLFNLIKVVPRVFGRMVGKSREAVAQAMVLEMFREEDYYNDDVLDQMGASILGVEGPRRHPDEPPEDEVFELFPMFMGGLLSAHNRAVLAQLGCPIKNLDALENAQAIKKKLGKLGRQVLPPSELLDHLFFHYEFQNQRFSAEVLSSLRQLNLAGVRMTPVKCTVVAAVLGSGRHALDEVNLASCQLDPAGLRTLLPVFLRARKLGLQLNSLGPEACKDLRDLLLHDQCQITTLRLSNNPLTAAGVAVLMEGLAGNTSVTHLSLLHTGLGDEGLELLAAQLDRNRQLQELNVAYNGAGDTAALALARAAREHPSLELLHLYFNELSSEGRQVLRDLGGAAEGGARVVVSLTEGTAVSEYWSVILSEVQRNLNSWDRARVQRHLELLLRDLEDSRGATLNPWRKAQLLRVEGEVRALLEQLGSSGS

Target	NP40-soluble protein abundance (concentration: 1mM)	NP40-soluble protein abundance (concentration: 2mM)	NP40-soluble protein abundance (concentration: 4mM)	NP40-soluble protein abundance (concentration: 6mM)	NP40-soluble protein abundance (concentration: 8mM)	NP40-soluble protein abundance (concentration: 10mM)
TRIM14 (UniProt Q14142)	1.08 ± 0.044	1.05 ± 0.037	1.13 ± 0.088	1.1 ± 0.083	1.17 ± 0.067	1.27 ± 0.2
UniProt Q4FZB7	0.985 ± 0.15	1.1 ± 0.23	1.07 ± 0.11	1.01 ± 0.16	1.01 ± 0.029	0.983 ± 0.065
UniProt Q53GS7|Q53GS7-2	1.18 ± 0.079	1.19 ± 0.12	1.39 ± 0.24	1.54 ± 0.24	1.52 ± 0.2	1.71 ± 0.23
GSPT2 (UniProt Q8IYD1)	1.035 ± 0.0061	1.023 ± 0.0095	1 ± 0.016	1.01 ± 0.02	0.991 ± 0.042	0.987 ± 0.037
PCGF5 (UniProt Q86SE9)	0.922 ± 0.16	1.01 ± 0.056	0.981 ± 0.15	0.987 ± 0.087	0.954 ± 0.11	1.07 ± 0.037
UniProt Q8NI08-2	0.989 ± 0.064	1.03 ± 0.032	1.01 ± 0.016	1.02 ± 0.022	0.989 ± 0.039	0.993 ± 0.024
UniProt Q86X83|Q86X83-2	1.01 ± 0.038	0.975 ± 0.011	0.963 ± 0.024	0.927 ± 0.022	0.956 ± 0.048	0.971 ± 0.021
UniProt Q13761|Q13761-2	1.07 ± 0.2	1.18 ± 0.35	1.18 ± 0.3	1.19 ± 0.31	1.13 ± 0.23	1.18 ± 0.13
UniProt Q8NEJ9|Q8NEJ9-2	1.11 ± 0.12	1.13 ± 0.16	1.24 ± 0.064	1.29 ± 0.14	1.32 ± 0.058	1.34 ± 0.19
UniProt Q7Z2T5	1.09 ± 0.05	1.16 ± 0.051	1.27 ± 0.013	1.39 ± 0.023	1.55 ± 0.018	1.69 ± 0.051
ZNF672 (UniProt Q499Z4)	0.994 ± 0.061	1.07 ± 0.0039	1 ± 0.089	0.93 ± 0.078	0.996 ± 0.047	0.995 ± 0.016
ZDHHC17 (UniProt Q8IUH5)	1.08 ± 0.056	0.997 ± 0.021	1.11 ± 0.082	1.02 ± 0.058	1.09 ± 0.063	1.08 ± 0.033
UniProt Q8TED0|H0Y8P4|Q8TED0-3	1.18 ± 0.18	1.22 ± 0.11	1.32 ± 0.18	1.43 ± 0.28	1.5 ± 0.24	1.77 ± 0.41
NFX1 (UniProt Q12986)	1.07 ± 0.08	1.21 ± 0.042	1.34 ± 0.041	1.46 ± 0.046	1.62 ± 0.031	1.66 ± 0.11
UniProt Q14677|Q14677-3	1.04 ± 0.042	1.05 ± 0.02	1.04 ± 0.028	1.11 ± 0.027	1.07 ± 0.033	1.09 ± 0.055
UniProt Q13795|Q13795-3	0.95 ± 0.024	0.961 ± 0.015	0.932 ± 0.025	0.962 ± 0.046	0.9416 ± 0.0073	0.945 ± 0.039
UniProt Q86Y56	0.992 ± 0.076	0.985 ± 0.067	0.954 ± 0.036	0.917 ± 0.082	0.937 ± 0.046	0.976 ± 0.052
SF3B3 (UniProt Q15393)	1.12 ± 0.072	1.11 ± 0.052	1.15 ± 0.072	1.1 ± 0.032	1.188 ± 0.0092	1.19 ± 0.037

Target	NP40-soluble protein abundance (concentration: 1mM)	NP40-soluble protein abundance (concentration: 2mM)	NP40-soluble protein abundance (concentration: 4mM)	NP40-soluble protein abundance (concentration: 6mM)	NP40-soluble protein abundance (concentration: 8mM)	NP40-soluble protein abundance (concentration: 10mM)
UniProt Q6NW34|Q6NW34-2	0.863 ± 0.078	0.831 ± 0.11	0.792 ± 0.15	0.892 ± 0.11	0.84 ± 0.14	0.785 ± 0.21
UniProt Q8N684|Q8N684-2|Q8N684-3	1.51 ± 0.076	1.61 ± 0.016	1.75 ± 0.065	1.81 ± 0.081	1.82 ± 0.055	1.83 ± 0.032
CEP135 (UniProt Q66GS9)	0.983 ± 0.041	0.966 ± 0.026	0.964 ± 0.038	0.956 ± 0.036	0.972 ± 0.029	0.989 ± 0.047
UniProt Q8WU79|A0A087WV97|Q8WU79-2|Q8WU79-3	0.891 ± 0.067	0.924 ± 0.024	0.869 ± 0.011	0.975 ± 0.047	0.839 ± 0.017	0.872 ± 0.032
UniProt Q641Q2|F8W7U3|Q641Q2-2	0.968 ± 0.057	0.9815 ± 0.0096	0.938 ± 0.033	0.94 ± 0.094	0.895 ± 0.05	0.896 ± 0.047
RABEP1 (UniProt Q15276)	0.942 ± 0.049	0.944 ± 0.032	0.928 ± 0.021	0.995 ± 0.054	0.895 ± 0.016	0.9135 ± 0.0042
UniProt Q86U06|Q86U06-2|Q86U06-4|Q86U06-5|G3XAP0	1.5 ± 0.41	1.53 ± 0.31	1.48 ± 0.33	1.76 ± 0.46	1.56 ± 0.41	1.46 ± 0.49
DDX60 (UniProt Q8IY21)	1.2 ± 0.078	1.27 ± 0.093	1.66 ± 0.11	1.73 ± 0.15	1.9 ± 0.16	1.95 ± 0.11
UniProt Q13642-1|Q13642-4|Q13642-5	0.979 ± 0.17	0.968 ± 0.11	0.956 ± 0.098	0.926 ± 0.091	0.979 ± 0.12	0.983 ± 0.064
UniProt Q70Z53	0.931 ± 0.015	0.927 ± 0.028	0.919 ± 0.011	0.922 ± 0.066	0.933 ± 0.058	0.936 ± 0.013
ZNF579 (UniProt Q8NAF0)	0.954 ± 0.03	1.06 ± 0.12	0.945 ± 0.016	0.936 ± 0.073	0.901 ± 0.045	0.887 ± 0.1
PIGO (UniProt Q8TEQ8)	0.991 ± 0.035	1 ± 0.062	0.996 ± 0.02	0.979 ± 0.073	0.983 ± 0.051	1.01 ± 0.039
UniProt Q12872|Q12872-2	1.24 ± 0.083	1.33 ± 0.049	1.5 ± 0.049	1.77 ± 0.068	1.77 ± 0.066	1.93 ± 0.075
TYSND1 (UniProt Q2T9J0)	0.977 ± 0.047	0.983 ± 0.058	0.995 ± 0.042	0.947 ± 0.013	0.974 ± 0.032	0.96 ± 0.076
UniProt Q86UT6|Q86UT6-2	1.03 ± 0.027	1.081 ± 0.0018	0.99 ± 0.06	1.01 ± 0.18	1.02 ± 0.14	1.03 ± 0.12
PPIG (UniProt Q13427)	1.61 ± 0.22	1.69 ± 0.27	1.78 ± 0.32	1.99 ± 0.49	1.85 ± 0.43	1.95 ± 0.46
UniProt Q13243	1.5 ± 0.12	1.63 ± 0.088	1.76 ± 0.12	1.95 ± 0.11	1.92 ± 0.13	1.98 ± 0.07
UniProt Q7Z7K6|Q7Z7K6-3	1.08 ± 0.058	1.14 ± 0.19	1.33 ± 0.14	1.47 ± 0.24	1.56 ± 0.23	2.03 ± 0.28
